Mot1-301 SUMO: blocks SUMOylation pathway, rescuing yeast Mot1-301 growth | S. cerevisiae Mot1-301 growth rescue, ATP luminescence, 38.5C; percent above DMSO median, 100 means doubled | growth rescue, % at 18.8 µM | hit rate 1% among 320,000;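 active = every valid replicate shows activation above 250% relative to neutral control wells; inactive = the rest, any valid replicate at or below 250%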
Efflux pump mplx: antifungal efflux pump inhibition, Nile Red retention; inhibition, % at 10 µM; S. cerevisiae Candida pump triplex; hit rate 0.44% among 330,000;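 active = plate passing quality check with inhibition over a set limit, or well fluorescence over plate mean plus 4 SD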;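 also: Nile Red retained in pooled yeast measured as flow cytometry median fluorescence; higher means more Nile Red kept so more efflux inhibition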
SKN-1 block: C. elegans SKN-1 inhibition | C. elegans VP596 Pgst-4::GFP/RFP ratio, acrylamide-induced, 24 h | inhibition, % at 21.8 µM | hit rate 0.49% among 360,000 | AID 624304;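 active = interference check ratio from 0.5 to 1.5 plus GFP to RFP signal ratio inhibition reaching or exceeding a fixed threshold, cut at about 30% in these data, passing the limit was not always enough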
HGIII-sPLA2 inh: Blocks human group III sPLA2 activity; Q9NZ20; QFRET BODIPY PC-A2 liposome hydrolysis, fluorescence; inhibition, % at 12.2 µM; hit rate 0.56% among 370,000; AID 743126;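 active = inhibition above mean plus 3 SD of compounds lying within the high and low control bounds, cut at about 19% in these data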
Target sequence (Q9NZ20 whole entry, looked up): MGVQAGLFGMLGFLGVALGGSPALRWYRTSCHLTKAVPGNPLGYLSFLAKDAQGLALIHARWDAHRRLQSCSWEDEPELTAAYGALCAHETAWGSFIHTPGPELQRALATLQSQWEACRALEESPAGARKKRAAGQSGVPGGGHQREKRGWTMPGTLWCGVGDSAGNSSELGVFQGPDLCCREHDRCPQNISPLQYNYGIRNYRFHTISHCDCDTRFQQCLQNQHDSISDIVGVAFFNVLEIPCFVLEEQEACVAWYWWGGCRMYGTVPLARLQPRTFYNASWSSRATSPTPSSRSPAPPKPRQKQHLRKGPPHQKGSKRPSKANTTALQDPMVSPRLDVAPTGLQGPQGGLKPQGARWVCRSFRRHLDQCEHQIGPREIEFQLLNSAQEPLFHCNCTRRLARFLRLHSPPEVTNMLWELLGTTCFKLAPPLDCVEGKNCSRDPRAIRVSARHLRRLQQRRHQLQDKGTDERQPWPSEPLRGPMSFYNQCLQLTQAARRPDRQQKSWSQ
Mot1 SUMO dose: yeast SUMO pathway inhibition in dose response | shares compounds with Mot1-301 SUMO | S. cerevisiae Mot1-301 galactose growth, ATP luminescence, 24 h; -100 = growth of slx-deleted rescue strain | growth activity, percent, % at 42 µM | 2,300 tested, under 10 active | AID 493004;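 active = Signal drops as the depositor expects, and the fitted half-maximal dose is no more than ten times the top valid tested dose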;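 also: more negative values mean stronger growth rescue toward the control strain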
Each line names hits and unclear results; the compound was inactive in the other large screens (follow-up assays come after a bar, where shown). Only some compounds are listed: those with a hit (about 2.2% of all), similar ones and a draw of the others.

N#Cc1ccc2c(c1)NC(=O)C1CCCN21 (centres undefined)	none
COc1ccc(NC(=O)C2CCN(c3cc(C)nc(-c4ccccc4)n3)CC2)cc1	Mot1-301 SUMO active | Mot1 SUMO dose inactive
O=C(N[C@H](c1cccc(Br)c1)[C@@H]1CCCC=C1c1ccccc1)C(F)(F)F	none (no result: Mot1-301 SUMO, Efflux pump mplx, SKN-1 block)
CNS(=O)(=O)c1ccc(N=Cc2c(C)[nH]n(-c3ccc(C)cc3C)c2=O)cc1	none
Cc1cccc2nc(COc3ccc4ccccc4c3Br)cn12	Mot1-301 SUMO 728 | Mot1 SUMO dose inactive
CCCNC(=O)CN(c1ccc(F)cc1)S(=O)(=O)c1ccc2c(c1)OCCO2	Mot1-301 SUMO 847 | Mot1 SUMO dose inactive
CC(C)[C@H](NC(=O)c1ccc(Cl)cc1Cl)C(=O)OCc1nc2ccsc2c(=O)[nH]1	none (no result: Mot1-301 SUMO, Efflux pump mplx)
CN1C(=O)C(O)(CC(=O)c2ccccc2O)c2cc(Br)ccc21 (centres undefined)	none | Mot1 SUMO dose inactive
O=C(COc1ccc(Cl)cc1)NCCCNC(=O)c1ccccn1	Mot1-301 SUMO 565 | Mot1 SUMO dose inactive
Cc1ccccc1NC(=O)C1C(=O)Nc2ccccc2C(=O)N1Cc1ccccc1 (centres undefined)	none (no result: Mot1-301 SUMO, Efflux pump mplx)
CN(CC(=O)Nc1cccc(F)c1)C(=O)C1CCN(S(=O)(=O)c2ccc3c(c2)OCCO3)CC1	none
COc1cc2nc(CSc3ncn[nH]3)[nH]c(=O)c2cc1OC	Mot1-301 SUMO 556 | Mot1 SUMO dose inactive
COC(=O)c1ccc(CSc2nnnn2-c2ccccc2)o1	Mot1-301 SUMO active | Mot1 SUMO dose inactive
COc1ccc(CCNC(=O)c2cc(-c3cccs3)on2)cc1OC	none (no result: HGIII-sPLA2 inh)
O=C(c1cc2ccccc2o1)N1CCCC1	Mot1-301 SUMO active | Mot1 SUMO dose inactive
CC(C)(C)Cc1nc(-c2ccccn2)no1	Mot1-301 SUMO 392 | Mot1 SUMO dose inactive
Oc1ccc2sc(-c3ccccc3O)c(-c3ccc(OCCN4CCCCC4)cc3)c2c1	none (no result: Mot1-301 SUMO, Efflux pump mplx)
Cc1ccc(NC2c3ncccc3C(=O)N2C2CCCCC2)cc1C (centres undefined)	Mot1-301 SUMO 395 | Mot1 SUMO dose inactive
Cc1nn(C)c(Cl)c1CN1CCN(CCC(C)C)C(CCO)C1 (centres undefined)	Mot1-301 SUMO active | Mot1 SUMO dose inactive
COc1ccc(NC(=S)NN2C(C)CCCC2C)cc1 (centres undefined)	none
CC1CN(C(=O)CSc2nc(N)cc(N)n2)CC(C)O1 (centres undefined)	none
CC1(C)CC(=O)C(C(=O)c2ccccc2)C(=O)C1	none
COc1cc(S(=O)(=O)NC2CCCC2)c(OC)cc1C	Mot1-301 SUMO 435 | Mot1 SUMO dose inactive
CCCCc1nnn2c1C1c3cc(-c4cccnc4)ccc3CCN1C(=O)C2 (centres undefined)	none (no result: Mot1-301 SUMO, Efflux pump mplx, SKN-1 block)
CC(OC(=O)c1ccccc1NCCO)C(=O)NCC(=O)Nc1ccc(F)c(F)c1F (centres undefined)	none
CCc1ccccc1NC(=O)CCS(=O)(=O)c1ccc(Br)cc1	none
CC(C)[C@@H](C(=O)N[C@@H](Cc1ccccc1)C(=O)O)N1C(=O)N2CCc3c([nH]c4ccccc34)[C@@]2(C)C1=O	none
CCC1=Nc2cc(C(=O)NCc3ccco3)ccc2Sc2ccccc21	Mot1-301 SUMO 397 | Mot1 SUMO dose inactive
O=C(N/N=C/c1ccccc1)c1[nH]c2ccc(Br)cc2c1-c1ccccc1	Mot1-301 SUMO 491 | Mot1 SUMO dose inactive
Cc1ccc(NC(=O)Cn2c(CCC(=O)O)ccc2-c2cccs2)cc1	Mot1-301 SUMO 526 | Mot1 SUMO dose inactive
Cc1cccc2nc(CSc3ccccc3N)cn12	none
COc1ccc(C2CC(c3cccs3)=NN2C(=O)c2ccccc2)cc1OC (centres undefined)	Mot1-301 SUMO 424 | Mot1 SUMO dose inactive
Cc1nnc(SCC(=O)NC2CCCCC2)n1-c1ccccc1	none (no result: Mot1-301 SUMO, Efflux pump mplx)
O=C(Nc1ccc2[nH]c(=O)[nH]c2c1)c1c(F)c(F)c(F)c(F)c1F	Mot1-301 SUMO 613 | Mot1 SUMO dose inactive
CCCCCCC(C)n1[nH]c(=O)c2c(C)cc(=O)[nH]c21 (centres undefined)	Mot1-301 SUMO 531 | Mot1 SUMO dose inactive
O=C(c1cc2ccccc2o1)N1CCN(C/C=C/c2ccccc2)CC1	Mot1-301 SUMO 541 | Mot1 SUMO dose inactive
COc1cccc(NC(=O)Nc2cc(C(=O)NC(C)C)ccc2N2CC3CC(C2)c2cccc(=O)n2C3)c1 (centres undefined)	Mot1-301 SUMO 402 | Mot1 SUMO dose inactive
COc1ccc([C@H]2CC(=O)C=C(c3ccc(C)c([N+](=O)[O-])c3)C2)cc1	none
O=S(=O)(NCc1ccco1)c1ccc2ccccc2c1	Mot1-301 SUMO 430 | Mot1 SUMO dose inactive
CS(=O)(=O)Nc1ccccc1C(=O)Nc1ccccc1C(=O)N1CCCC1	none
COc1ccc(C(=O)CC(=O)C(=O)Nc2ccc(C)c(C)c2)cc1	Mot1-301 SUMO 538 | Mot1 SUMO dose inactive
COc1ccc2oc(=O)c(C(=O)NCc3ccco3)cc2c1	Mot1-301 SUMO 654 | Mot1 SUMO dose inactive
COc1ccccc1NC(=O)NCCc1c[nH]c2ccccc12	Mot1-301 SUMO 840 | Mot1 SUMO dose inactive
CC(C)(C)c1ccc(C(=O)NNC(=O)c2ccc(Cl)cc2)cc1	none (no result: Mot1-301 SUMO)
O=C(NCCc1c[nH]c2ccccc12)Nc1ccccc1	none
NNc1nc2c(F)cccc2s1	none
O=C(c1ccc(N2CCOCC2)c([N+](=O)[O-])c1)N1CCCCC1	none
O=C(NCCc1ccccc1)OCc1cn(Cc2ccc(F)c(F)c2)nn1	none (no result: Mot1-301 SUMO, Efflux pump mplx, SKN-1 block)
O=C(/C=C\Nc1ccc2c(c1)OCO2)c1cccs1	none
CCC(C)NCCCCOc1cc(C)cc(C(C)C)c1 (centres undefined)	Mot1-301 SUMO 401 | Mot1 SUMO dose inactive
Nc1nnc(CC(=O)N2CCCCC2)s1	Mot1-301 SUMO 396 | Mot1 SUMO dose inactive
Cc1ccc(NC(=O)C(CC(C)C)NC(=O)C2CCC(C)CC2)nc1 (centres undefined)	Mot1-301 SUMO 634 | Mot1 SUMO dose inactive
COCCSc1nc(N)c(NC(=O)c2ccco2)c(=O)[nH]1	none
Cc1ccc(S(=O)(=O)N2[C@@H](CO)CO[C@H]2CC(=O)OCc2ccccc2)cc1	none (no result: Mot1-301 SUMO, Efflux pump mplx)
NC(=O)c1ncn([C@@H]2O[C@H](C(=O)N[C@H](Cc3c[nH]c4ccccc34)C(=O)N3CCN(C(=O)N4CCCCC4)CC3)[C@@H](O)[C@H]2O)n1	none (no result: Mot1-301 SUMO, Efflux pump mplx, SKN-1 block)
CCOc1ncccc1C(=O)Nc1ccccc1F	none
Cc1ccc2c(c1)N(CC(=O)NCCCN1CCN(C)CC1)C(=O)CO2	Mot1-301 SUMO 634 | Mot1 SUMO dose inactive
Brc1ccccc1OCCCCn1cnc2ccccc21	none
Cc1ccc(NC(=O)CN2CCN(c3nc(-c4ccccc4)cs3)CC2)cc1C	none (no result: Mot1-301 SUMO, Efflux pump mplx, SKN-1 block)
Nc1[nH]c(C(=O)c2ccccc2)c(-c2ccccn2)c1C(=O)c1c[nH]c2ccc(F)cc12	none (no result: Mot1-301 SUMO, Efflux pump mplx, SKN-1 block)
N#C/C(=N\Nc1ccc(F)cc1)C(=N)N1CCCCC1	none
